Hit rate of the full screen: of about 48,000 compounds, about 13,000 (27%) showed an effect of 50% or more. The list shows a part of the results.
tested on: Wolbachia pipientis; assay: Anti-Wolbachia Cell-Based Screen; type: functional; set-up: scale not given: in the data most compounds retested in dose-response had high values; settings: 5 µM

Structure (SMILES) | Percent Effect
CN(C)c1ccc(CNC(=O)NCCc2cccs2)cn1 | 93.45%
O=C(NS(=O)(=O)c1cccc(F)c1)c1ccccc1F | -17.84%
CNCc1cn(C2CCN(CCC(C)c3ccccc3)CC2)nn1 (configuration not stated) | 95.9%
COc1nc2c(cc1C(=O)NCCc1nc3ccccc3s1)CCC2 | -9.25%
CN1CCOC(CNCc2coc(-c3ccc(Cl)cc3)n2)C1 (configuration not stated) | 81.44%
CCn1c(N)nc2cc(C(=O)NCc3ccccc3Cl)cnc21 | -4.176%
CN(CC1CCCCO1)c1nncc(-c2cccc(F)c2)n1 (configuration not stated) | -2.947%
COc1ccc(CCC(=O)NC2CCC(O)CC2)cc1OC (configuration not stated) | -0.04658%
CN(C)Cc1cnc2n1CCN(C(=O)Cc1ccsc1)CC2.O=C(O)C(F)(F)F | -7.652%
COCc1cncc2c1CCN(C(=O)c1ccc(C)o1)C2 | -6.966%
CN(Cc1ccc(Cl)s1)C(=O)CN1CC(n2cccn2)C1 | -39.44%
CNS(=O)(=O)c1cccc(C(C)NCc2ccco2)c1 (configuration not stated) | -0.2197%
Cc1cnc(N2CCCC(c3ccccc3)C2)nc1-c1ncnn1C (configuration not stated) | -17.16%
CC(C)(C)C(=O)NS(=O)(=O)c1ccc(C#N)cc1C(F)(F)F | -4.514%
CN(C)C(=O)N1C[C@H](Oc2ccccn2)[C@H]2OCCC[C@H]21.O=C(O)C(F)(F)F | -8.316%
Cc1cc(Br)c(O)c(-c2nc(N3CCOCC3)sc2C)c1 | 133.3%
CCOCCN1CCN(CCOC)CC1C (configuration not stated) | -2.366%
Cc1cnccc1CN1CC[C@@](C)(O)[C@H](Oc2cccc(F)c2)C1 | 113.3%
O=c1cc(-c2cc(O)cc(CCC3CCCCN3)c2)cc[nH]1 (configuration not stated) | 29.58%
CCOCC(=O)N1C[C@@H](O)[C@H](N2CCN(c3ccccc3)CC2)C1 | 110.9%
Cc1cccc(NC2CCN(C(=O)Nc3cc(C)on3)CC2)n1 | -9.175%
O=C(NCCOc1ncc(Cl)cc1Cl)c1ccoc1 | 25.9%
CN1CCN(C(=O)Cc2ccccn2)Cc2cccnc21 | -6.313%
O=C(CN1CCCC(Cn2cncn2)C1)NCc1ccco1 (configuration not stated) | 1.739%
CC(NC(=O)N(C)Cc1cccc(OC(F)F)c1)c1nncn1C (configuration not stated) | -22.06%
CSc1ccccc1CCC1CCS(=O)(=O)C1 (configuration not stated) | -15.64%

Structure (SMILES) | Percent Effect
O=C(NCCn1cccn1)Nc1cc(C(=O)N2CCOCC2)ccc1Cl | -1.545%
COc1ccccc1N1CCN(C(=O)Cn2nccc2C)CC1(C)C | 4.467%
COc1ccc(CN2CCn3cc(Cn4cccn4)nc3C2)cc1.O=C(O)C(F)(F)F | -6.787%
c1ccn2c(C3CCCN(c4ncnc5c4CCNC5)C3)nnc2c1 (configuration not stated) | -4.904%
Cc1cc(Nc2nc(C)cc(C)n2)cc(C2CCCN2)n1 (configuration not stated) | 104%
COCc1nnc(C(=O)N2CCCC(O)C2)o1 (configuration not stated) | 102.5%
CN(Cc1ccccn1)C(=O)CNC(=O)N1CCc2ccccc2C1 | 97.17%
O=C(CCc1cc(O)no1)N1CCCC(COc2ccc(F)cc2)C1 (configuration not stated) | -11.68%
Cc1[nH]ccc1C(=O)N1CCN(C)C2(CCC(=O)N(C)CC2)C1 (configuration not stated) | 98.32%
O=C(Cn1nc(C(F)(F)F)c(Br)c1C1CC1)N1CCOCC1 | 103.1%
CCOC(=O)[C@]12CCCN(Cc3ccsc3)C[C@H]1CN(CCOC)C2.O=C(O)C(F)(F)F.O=C(O)C(F)(F)F | -11.63%
CN1CCN(S(=O)(=O)c2cccc(C#N)c2)c2ccc(F)cc21 | 4.028%
CC(=O)N1CCN(Cc2nccs2)CC2(CC(=O)N(C)C2)C1.O=C(O)C(F)(F)F (configuration not stated) | 92.61%
CC(CN1CCCC1=O)NC(=O)c1cc(-c2cccc(Cl)c2)no1 (configuration not stated) | -44.82%
Cc1ccc(CN2CCCC3(CCN(Cc4ccoc4)CC3)C2)cc1.O=C(O)C(F)(F)F.O=C(O)C(F)(F)F | 12.66%
CC1C(=O)NCCN1CCOc1ccc(C#N)cc1 (configuration not stated) | 92.79%
CCC(CC)c1cc(CNC(=O)N2CCC[C@@H]2CO)on1 | -2.754%
O=C(NCCCn1cccn1)C1(c2ccc(Br)cc2)CC1 | -2.807%
OC(CNCCn1cccn1)COc1ccc2ccccc2c1 (configuration not stated) | -4.73%
Cc1cccc(CN2C[C@@H](CN3CCCN(C)CC3)[C@@H](CO)C2)n1 | 16.72%
Cc1ccc(-c2noc(CNCC3CN(C)CCO3)n2)cc1F (configuration not stated) | 8.94%
COCc1ccccc1C(=O)NS(=O)(=O)CCCC#N | -8.648%
Cc1ncc2c(n1)CN(c1ncnc3[nH]ccc13)CC2 | 103%
O=c1cc(CN2C[C@H]3CC[C@@H]2CN(Cc2ccccc2)C3)[nH]c(=O)[nH]1 | 2.734%
CC(C)(C(=O)NCCCc1nc2ccccc2[nH]1)n1cc(Cl)cn1 | -7.293%
CC(C(=O)O)N1CC2(CCC1=O)CCN(CCc1ccccc1)CC2 (configuration not stated) | -3.737%
